# Source: PubChem BioAssay
# This excerpt belongs to a sample that is enriched for hits.
# MgrA DNA FP = S. aureus MgrA-DNA binding modulation; AID 602314; 84,000 tested, 0.13% active; inhibition, % (test concentration not listed); fluorescence polarization; in the data active means inhibition above about 30%, passing the limit was not always enough;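 further: higher means less MgrA bound to DNA so lower polarization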
# A number is an active result; – = inactive.
SMILES,MgrA DNA FP
Cc1[nH]c2ccccc2c1C=NCCc1ccncc1,–
O=C(CNC(=O)c1ccc(-n2cnnc2)cc1)Nc1ccc(N2CCCCC2)cc1,–
NC(=O)CC(c1ccccc1)c1ccc2c(c1)OCO2 (stereo not drawn),–
Fc1ccccc1-c1cn2ccsc2n1,–
O=C(O)c1ccc(-c2ccccc2)cc1,–
COC(=O)C(N=Cc1ccccc1)c1ccccc1 (stereo not drawn),–
CN1C(=O)CN(C2CCCCC2)C(=O)c2ccccc21,–
O=C(Cc1cccc2ccccc12)NCc1csc(-c2cccs2)n1,–
N#CCCn1cc(C(CC(=O)c2ccc3c(c2)CCCC3)C(=O)O)c2ccccc21 (stereo not drawn),–
O=C1c2ccccc2NC2(CCCCC2)N1Cc1ccco1,–
CCCCC1(O)CC(C)(C)N([O])C(C)(C)C1,–
O=C(/C=C/Nc1ccccc1C(F)(F)F)c1ccco1,92.6
Cc1ccc(N2C(=O)NC(=O)/C(=C/c3cc(Br)c(O)cc3O)C2=O)cc1,–
CC(=O)N/C(=C\c1ccccc1)C(=O)O,–
Cc1cn(-c2ncnc3scc(-c4ccccc4)c23)nc1C(F)(F)F,–
O=C(CSc1nnc(-c2ccoc2)c(-c2ccoc2)n1)c1ccc(-c2ccccc2)cc1,71.1
Cc1nc2c3ccccc3n3c(CCCC(=O)NC4CCCCC4)nnc3n2n1,–
CC1(C)Cc2c(sc3nc(N4N=N4)nc(NCCO)c23)CO1,–
CCOc1ccc(NC2=CC(=O)CCC2)cc1,–
COc1ccc(N2C(=O)/C(=C\c3ccc(C(C)C)cc3)C(=O)NC2=S)cc1,–
O=C(Cn1c2ccccc2c2ccccc21)Sc1nc2ccccc2s1,–
CCOc1ccc(C=C2C(=O)OC(c3ccccc3)OC2=O)cc1 (stereo not drawn),–
CCc1ccc(N2C(=O)/C(=C/c3ccc(OCC(=O)O)c(OC)c3)C(=O)NC2=S)cc1,–
Nc1ccc(N2CCCC2)cc1,56.8
Cc1cccc(OC2CCS(=O)(=O)C2)c1 (stereo not drawn),–
SMILES,MgrA DNA FP
CCc1ccc(C2=CC(=O)C=CC2=O)cc1,–
Cc1ccc(C)n1-c1sccc1C(=O)O,89
N#Cc1c(C(F)(F)F)cc(-c2cccs2)[nH]c1=O,–
O=C(CSC1=NCCc2ccccc21)c1ccc(Cl)c(Cl)c1,–
CN1C(=O)/C(=C/c2ccc(-c3ccc(C(=O)O)cc3)o2)c2ccccc21,–
Cc1cc(NC(=O)CSc2nc(C3CCCCC3)nc3sc(C)c(C)c23)no1,–
COc1ccc(C(=O)CSc2nnc(-c3ccco3)c(-c3ccco3)n2)cc1,50.9
O=S(=O)(c1ccccc1)c1ccc(N2CCCCC2)cc1,–
CCN1CCC(N(Cc2ccco2)C(=O)Nc2cc(C)cc(C)c2)CC1,–
COc1ccc(/C=N/NC(=O)CC#N)cc1,–
COC(=O)c1cccnc1Sc1ccc(C)cc1,–
O=C(O)CSc1ccccc1,–
O=C1c2cccc3c([N+](=O)[O-])ccc(c23)C(=O)N1Cc1cccnc1,60.5
O=C1c2c(O)ccc(O)c2C(=O)c2c(NCCNCCO)ccc(NCCNCCO)c21,47
c1cc2c(cc1CNc1ccc(N3CCCC3)cc1)OCO2,–
O=C(CSc1ccc(Cl)cc1)Nc1cscc1S(=O)(=O)c1ccc(Cl)cc1,–
COC(=O)COc1ccc(/C=C2\C(=O)NC(=S)N(c3ccccc3)C2=O)cc1OC,–
NC(N)=NS(=O)(=O)c1ccc(N/C=C2/CCc3ccccc3C2=O)cc1,–
O=C1NC(=S)N(c2ccccc2)C(=O)/C1=C\c1ccoc1,75.5
COc1ccc([C@H]2Sc3ccccc3N(CCN(C)C)C(=O)[C@H]2OC(C)=O)cc1,96.2
O=C(CSc1nnc(-c2ccoc2)c(-c2ccoc2)n1)c1ccc(N2CCCC2=O)cc1,–
Cc1ccccc1NC(=O)c1ccccc1NC(=O)c1ccccc1,–
CCOC(=O)c1ccc2c(c1)C1C=CCC1C(c1ccccc1F)N2 (stereo not drawn),–
CCOC(=O)[C@@H]1Nc2ccc(C(=O)O)cc2[C@@H]2C=CC[C@H]12,71
CC1=NN(c2cccc(C(=O)O)c2)C(=O)/C1=C/c1ccc(-c2cccc(Cl)c2C)o1,96.0
SMILES,MgrA DNA FP
CCOC(=O)c1c(C)nn(-c2ncccc2C(F)(F)F)c1C,–
Nc1ccc(N2CCCCC2)cc1,–
CCOC(=O)c1cnn(C(=O)c2c(C)nc3ccccn23)c1N,–
Cc1ccc(S(=O)(=O)Nc2ccc(Br)cc2C(NCC(=O)O)c2ccccc2)cc1 (stereo not drawn),–
Cc1ccc(C)n1-c1cccc(C(=O)O)c1,103
CC[n+]1ccc(C)c2ccccc21,–
CCN(CC)C(=S)Oc1ccc(C#N)cc1,–
Nc1cc[n+](CC(O)CO)cc1 (stereo not drawn),56
C=CCc1c(C)nc2ccccc2c1Cl,–
Cc1ccc(C)n1-c1sccc1C(=O)CC#N,–
O=C(Sc1nnnn1-c1ccccc1)c1ccccc1Br,–
CC(CC(N)=O)c1ccccc1 (stereo not drawn),–
O=C(COC(=O)c1cccc(O)c1O)c1ccc(Cl)cc1,–
Cc1ccc(C)c(NC(=O)C(C)N2C(=O)C3C4C=CC(C4)C3C2=O)c1 (stereo not drawn),–
CCOC(=O)CCc1c(C)c(C#N)c2nc3ccccc3n2c1C,–
CCCN(C(=O)c1ccc2c(=O)n3c(nc2c1)CCCC3)c1ccc(Cl)c(Cl)c1,–
N#Cc1c(-c2ccccc2)cc2c(c1N)c(=O)oc1ccccc12,–
CCCc1c(C)[nH]c2ccc(C(=O)O)cc2c1=S,54
CN(C)/C=C/C(=O)c1cc(F)ccc1O,–
CCC(C)N1C(=O)/C(=C\c2cnn(-c3ccccc3)c2)C(=O)NC1=S (stereo not drawn),63
Clc1cc(Cl)cc(-c2nnc(N3CCCC3)o2)c1,–
COc1cc(-c2nnc(SCC(=O)N3CCCCC3C)o2)cc(OC)c1OC (stereo not drawn),–
Nc1ccc(C(O)C(O)CO)cc1 (stereo not drawn),–
CC1=C(C#N)c2nc(N)c(C#N)c(C)c2/C1=C\c1ccc(Br)o1,–
CC1=C(C)C(=O)N(CCC(=O)O)C1=O,–
SMILES,MgrA DNA FP
Clc1c2c(nn1-c1ccccc1)CCCC2,–
Cc1cc(C)c(C#N)c(SCCCCSc2nc(C)cc(C)c2C#N)n1,–
Cn1c(=O)c2cc(C(=O)NCC3(c4ccccc4)CCCC3)sc2c2ccccc21,–
O=C(Nn1c(-c2ccc(F)cc2)nc2ccccc2c1=O)c1cc2cc(Br)ccc2oc1=O,–
CC(C)C(NC(=O)c1ccc(C2SCC(=O)N2Cc2ccco2)cc1)C(C)C (stereo not drawn),–
COc1ccccc1Cn1ccn(CC(=O)NCCc2ccccc2)c(=O)c1=O,–
CCOC(=O)c1cc2cc(Cl)cc(Cl)c2oc1=O,–
O=C(NC1(C(=O)O)CC1)OCC1c2ccccc2-c2ccccc21,–
c1cc(CNc2ccc(N3CCCC3)cc2)ccn1,97
COc1ccc(-n2nc3c(c2NC(=O)c2ccc(S(=O)(=O)N4CCCC4)cc2)CSC3)cc1,–
Cc1ccc(C)n1CCC(=O)O,103.4
Cc1ccc(S(=O)(=O)/C(C#N)=C/c2ccccc2)cc1,–
Cc1c(C)n(C(=O)CN2CCc3ccccc32)c2ccccc12,–
CCN1CC=C2C(C1)C(c1ccc(Cl)s1)C(C#N)=C(N)C2(C#N)C#N (stereo not drawn),41.7
